Assay outcomes as filed in PubChem BioAssay.
HIF-2a inh = blocks HIF-2a reporter activity | 0.72% of 360,000 active | 786-0 RCC cells HIF-2a reporter, luciferase luminescence, overnight | AID 624352 | inhibition, % at 18.8 µM;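 active = inhibition of the luminescence signal of 40% or more relative to plate controls, in a single-dose primary screen at 18.75 µM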
Peg3 promoter = inhibitors of Peg3 promoter; inhibition, % at 20 µM; HeLa PEG-Prom luciferase reporter, luminescence, overnight; 1.7% of 360,000 active; AID 588405;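 active = inhibition of at least 50% at 20 µM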
CF NFkB block = blocks PAF-induced NF-kB reporter in cystic fibrosis cells | KKLEB NF-kB-GFP reporter, GFP fluorescence overnight | inhibition, % at 5 µM | 0.86% of 360,000 active | AID 588850;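 active = at least 50% inhibition at 5 µM, scaled per plate between neutral and stimulator controls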;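 note: PAF is a Pseudomonas aeruginosa culture filtrate used as stimulus; plate controls were PAF-stimulated DMSO wells for no effect and unstimulated DMSO wells for full effect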
KKLEB tox = CF airway cell cytotoxicity counter-screen | KKLEB CF airway cells viability, ATPlite luminescence, overnight; active compounds read low; cells stimulated with P. aeruginosa culture filtrate | activity change (cytotoxicity), % at 5 µM | 0.36% of 360,000 active | AID 602141;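 active = corrected activity change at or below -50% at 5 µM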
TWEAK-Fn14 inh = blocks TWEAK-Fn14 interaction in a reporter cell assay. inhibition, % at 10 µM. TWEAK-stimulated Fn14 reporter cells, luciferase luminescence, 8 h. 2% of 360,000 active; in the data active = inhibition above about 50%
TROY NFkB inh = blocks TROY-dependent signaling in reporter cells; Q293 LMP1-TROYcd NF-kB luciferase reporter, 4 h; inhibition, % at 10 µM; 0.98% of 360,000 active; AID 1347056;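 active = compounds whose plate-normalised and pattern-corrected inhibition of the luciferase reporter signal at the single screening dose is 50% or more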
HIF-2a conf = HIF-2a inhibition, single concentration confirmation; inhibition, % at 18.8 µM; 56% of 1,800 active; 786-0 RCC cells, HIF-2a luciferase reporter luminescence, overnight; shares compounds with HIF-2a inh;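 active = mean inhibition across four replicates of at least 40 percent at the single tested concentration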
HIF-1a cs = HIF-1a inhibition counter-screen for HIF-2a hits | MiaPaCa-2 HIF-1a luciferase reporter, desferoxamine, overnight | AID 651589 | shares compounds with HIF-2a inh | 72% of 1,800 active | inhibition, % at 18.8 µM;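 active = mean inhibition of the reporter signal across four replicates at the single tested dose of 50% or more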
* marks the source's active call; other numbers are inactive results; · = no result given. Only some compounds are listed: those with a hit (about 4% of all), similar ones and a draw of the others.

SMILES | HIF-2a inh | Peg3 promoter | CF NFkB block | KKLEB tox | TWEAK-Fn14 inh | TROY NFkB inh | HIF-2a conf | HIF-1a cs
COc1cc(-c2coc3c(C(=O)NCc4ccc(N(C)C)cc4)cccc23)ccc1O | -53.3 | -26.9 | -9.0 | -33.8 | 1.0 | -12.1 | · | ·
COc1cc(C(=O)NCc2ccc(-c3nc4ccccc4s3)cc2)cc(OC)c1OC | -113.8 | -126.6 | 22.0 | -20.3 | -40.0 | -16.3 | · | ·
O=C(O)CCC1(c2ccccc2)NC(=O)NC1=O (stereo not given) | 44.3* | 3.1 | -2.2 | -8.6 | -18.0 | 7.9 | 4.2 | -10.9
COc1ccc(/C=C/C(=O)C23CC4CC(CC(C4)C2)C3)cc1CN1CCOCC1 | 43.7* | 48.4 | 13.4 | -5.6 | 26.4 | 8.4 | 2.5 | 42.1
Cc1cc(C(=O)COC(=O)c2ccc(O)cc2O)c(C)n1-c1ccc(OC(F)F)cc1 | 12.2 | -1.2 | 16.5 | 17.9 | 14.6 | 3.5 | · | ·
COc1ccc(/C=c2/sc3n(c2=O)C(c2ccccc2OC)C2=C(N=3)c3ccccc3CC2)cc1O (stereo not given) | 40.9* | 41.3 | 38.1 | 0.4 | 40.6 | 10.0 | 13.3 | 63.8*
Fc1ccc(/C=C2\CCCC3=C2Nc2ncnn2C3c2ccc(F)cc2)cc1 (stereo not given) | 86.1* | 91.3* | 79.6* | -44.4 | 34.6 | -49.7 | 15.9 | 66.0*
N#CC1(c2ccccc2)CCN(S(=O)(=O)c2ccc(OC(F)(F)F)cc2)CC1 | 17.9 | 13.3 | 7.5 | -1.7 | 4.4 | 26.5 | · | ·
CN1CCN(c2ccc(CNC(=O)c3ccc(-c4ccnn4C)c4ccoc34)cc2)CC1 | -281.9 | -248.8 | -23.6 | -4.9 | 3.5 | -78.7 | · | ·
COc1cc(/C=C/[N+](=O)[O-])ccc1OC(=O)c1cc2ccccc2oc1=O | 61.0* | 68.6* | 35.2 | -4.0 | 19.6 | 52.7* | 34.4 | 38.2
O=C(NCC1COc2ccccc2O1)c1cccc(S(=O)(=O)N2CCOCC2)c1 (stereo not given) | 15.1 | 9.0 | 3.3 | -0.9 | -9.5 | -0.9 | · | ·
CCc1cc(SC#N)cc(C)c1N | 63.3* | 13.0 | -28.8 | -7.0 | 35.4 | 57.4* | -14.4 | -25.6
Cc1ccccc1OCCC(=O)Nc1ccc(S(=O)(=O)N2CCCC2)cc1 | 5.8 | 24.2 | -9.8 | 8.8 | -1.6 | -4.3 | · | ·
Cn1c(/C=C/c2ccc(Br)cc2)c([N+](=O)[O-])c(=O)n(C)c1=O | 92.0* | 61.6* | 31.6 | 29.1 | 63.0* | 2.3 | 55.3* | 96.1*
O=C1c2ccc(Cl)cc2S(=O)(=O)c2cccc(C(=O)N3CCC(Cc4ccccc4)CC3)c21 | 50.0* | 90.8* | 17.0 | -29.1 | -55.7 | 65.4* | 13.5 | 105.3*
O=C(CCNC(=O)c1ccc(Br)cc1)Nc1ccc(S(=O)(=O)Nc2ncccn2)cc1 | 10.1 | 9.5 | -16.3 | 5.4 | 2.4 | -11.1 | · | ·
NC(=O)COC(=O)CCCSc1nc2ccccc2s1 | 56.7* | 1.3 | -12.3 | 10.3 | 54.0* | 44.2 | 76.1* | 39.5
O=C(O)c1cccc2c1C(=O)c1ccccc1-2 | 19.0 | 2.8 | 5.3 | -2.4 | 1.5 | 0.0 | · | ·
COCC(=O)N(C)C[C@@H]1Oc2cc(-c3ccc(F)cc3)ccc2S(=O)(=O)N([C@H](C)CO)C[C@H]1C | 8.2 | -5.8 | 17.7 | -17.5 | 10.2 | -6.8 | · | ·
Cc1ccc(C)c(S(=O)(=O)ON2C(=O)c3ccccc3C2=O)c1 | 68.0* | 55.8* | -7.6 | -13.2 | 9.5 | -9.3 | 56.8* | 2.4
CCN(CC)c1ccc(-c2sc(Nc3ccccc3)n[n+]2-c2ccc(F)cc2)cc1 | -7.1 | -17.8 | -36.1 | 14.0 | 16.2 | 12.9 | · | ·
O=C(CSc1nnc(-c2cccnc2)o1)N1CCCCC1 | -32.3 | -0.2 | 13.2 | -2.6 | 1.8 | 12.1 | · | ·
CC(C)C(=O)Nc1nc(-c2ccc(S(=O)(=O)N3CCOCC3)cc2)cs1 | 11.3 | 1.2 | 0.7 | -2.1 | -1.0 | 3.3 | · | ·
Cc1onc(-c2ccccc2)c1C(=O)Nc1ncc([N+](=O)[O-])s1 | -22.3 | 33.8 | 46.9 | -22.7 | 35.1 | 48.1 | · | ·
CC1(C(=O)Nc2ccc3c(c2)OCO3)CC1(Cl)Cl (stereo not given) | -57.1 | -42.0 | 13.5 | -24.3 | -11.1 | -20.4 | · | ·
SMILES | HIF-2a inh | Peg3 promoter | CF NFkB block | KKLEB tox | TWEAK-Fn14 inh | TROY NFkB inh | HIF-2a conf | HIF-1a cs
O=C(COC(=O)/C=C/c1ccc(C(F)(F)F)cc1)NC1CCS(=O)(=O)C1 (stereo not given) | 12.5 | 8.0 | -3.8 | 13.0 | -19.5 | -2.2 | · | ·
COc1ccc(-n2nc3c(N4CCC(C(=O)NC5CCCCC5)CC4)nnc(C)c3c2C)cc1 | 65.3* | 71.2* | -6.9 | 4.4 | -10.2 | -8.3 | 5.4 | 60.1*
CC(C)CC(N)c1csc(NC(=O)c2cc(C(C)(C)C)nn2Cc2ccccc2)n1 (stereo not given) | 92.0* | 111.5* | 0.8 | -21.2 | -74.5 | -5.8 | 7.9 | 106.6*
C=CCOc1cccc(C(=O)/C=C2/C(=O)Nc3ccccc32)c1 | 59.4* | 85.4* | 85.7* | -51.7* | 30.2 | 29.1 | 58.7* | 105.0*
Cc1nc2cc(-c3ccc(Cl)cc3)nn2c(C)c1CCC(=O)NC(C)c1ccc2c(c1)OCCO2 (stereo not given) | 81.9* | 8.6 | -1.4 | -5.3 | 56.1* | 33.3 | 92.8* | 89.1*
CC1(C(=O)NCc2cccnc2)CCN1C(=O)Cc1cccs1 (stereo not given) | 11.4 | 4.3 | 4.1 | -1.1 | 1.0 | -18.4 | · | ·
COCCCNC(=O)c1c(N)n(/N=C/c2cccnc2)c2nc3ccccc3nc12 | 1.2 | 47.1 | -30.6 | -4.3 | 25.8 | -11.0 | · | ·
COc1ccc(C(=O)/C=C/C(=O)N(CC(=O)NC2CCCCC2)Cc2cccs2)c(O)c1 | 95.4* | 104.8* | 35.4 | -15.9 | 82.1* | 42.2 | 95.1* | 100.6*
CC[C@]1(C(=O)OC)[C@H]2C(=O)N(C)C(=O)[C@H]2[C@H]2CN=C(SCC3CC3)N21 | 2.4 | -14.7 | 12.4 | 11.6 | -3.0 | 10.0 | · | ·
CCN(C(=O)c1cccnc1SC)C12CC3CC(CC(C3)C1)C2 | 1.5 | 1.9 | 6.8 | 5.6 | 7.8 | 14.0 | · | ·
Cc1ccc2nc(SCC(=O)N3CCC(Cc4ccccc4)CC3)nc(=O)n2c1 | -0.2 | 10.2 | 0.2 | 1.4 | 0.6 | 22.7 | · | ·
CSCc1c(C(=O)Nc2ccccc2N2CCOCC2)oc2ccccc12 | 5.0 | -6.2 | -10.7 | -7.0 | 12.0 | 6.5 | · | ·
CC(C)(C)OC(=O)N1CCC(NC(=O)c2nc[nH]c2C(=O)NC2CCN(C(=O)OC(C)(C)C)CC2)CC1 | 12.6 | 15.2 | -4.7 | 10.3 | -16.9 | -8.4 | · | ·
CC(C)c1ccc(NC(=O)Nc2nc(C(N)C3CCCCC3)cs2)cc1 (stereo not given) | 49.6* | 94.8* | 45.2 | -45.2 | -14.8 | -4.4 | 10.9 | 105.8*
C=CCSC(=C(C#N)C#N)c1cc2c([nH]1)CCCC2 | 65.8* | 93.8* | 18.0 | -13.9 | 29.1 | -7.5 | 8.7 | 106.2*
CN(C)S(=O)(=O)c1ccc(Cl)c(NC(=O)CSc2nc3c(cc2C#N)C(=O)CC(C)(C)C3)c1 | 17.2 | -14.7 | 27.7 | -3.5 | 13.1 | 19.5 | · | ·
CCOc1ccc(N=C(NN)c2ccc3ccccc3n2)cc1 | 48.9* | 2.7 | 8.5 | -4.9 | 94.4* | 86.8* | 45.1* | 66.2*
